Screens (PubChem)
Compounds with a hit are over-represented: about 7% of the library has one in this group of screens.
KLK7 zymogen act: proKLK7 zymogen activators, primary screen, biochemical, fluorescence intensity. activation, % at 7 µM. AID 652039, 2013. hit rate 0.9% among 370,000. Kallikrein-7 (Homo sapiens), P49862. purified proKLK7, EDANS-DABCYL substrate fluorescence; 100% is mature enzyme control, 0% vehicle;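 active means activation above the mean of all tested compounds plus 3 SD, computed per campaign excluding outliers beyond control limits, cut at about 13% in these data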
rCAG binder: binders of r(CAG) RNA repeats, primary screen, biochemical, fluorescence | r(CAG) RNA repeat, TO-PRO-1 dye displacement fluorescence | inhibition, % at 3 µM | AID 651821, 2012 | hit rate 1.3% among 370,000;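 active means inhibition above the plate cutoff, the mean of all test compounds on that plate plus 3 SD, cut at about 35% in these data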;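 further: 0% = DMSO alone and 100% = 100 µM mitoxantrone as full dye displacement; higher means more dye released from RNA so lower well fluorescence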
ADAM10 inh: human ADAM10 inhibitors, primary screen, biochemical, QFRET, HTS. Disintegrin and metalloproteinase domain-containing protein 10 (Homo sapiens), O14672. recombinant ADAM10, EDANS/DABCYL FRET peptide cleavage, 3 h. inhibition, % at 7 µM. hit rate 0.62% among 370,000. AID 720582, 2013;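 active means inhibition above a per-campaign cutoff equal to the mean of compounds falling between control-based bounds plus 3 SD, cut at about 20% in these data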;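 further: 0% = DMSO wells while the 100% control is not disclosed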
Target sequence (O14672 214-748 limits assumed): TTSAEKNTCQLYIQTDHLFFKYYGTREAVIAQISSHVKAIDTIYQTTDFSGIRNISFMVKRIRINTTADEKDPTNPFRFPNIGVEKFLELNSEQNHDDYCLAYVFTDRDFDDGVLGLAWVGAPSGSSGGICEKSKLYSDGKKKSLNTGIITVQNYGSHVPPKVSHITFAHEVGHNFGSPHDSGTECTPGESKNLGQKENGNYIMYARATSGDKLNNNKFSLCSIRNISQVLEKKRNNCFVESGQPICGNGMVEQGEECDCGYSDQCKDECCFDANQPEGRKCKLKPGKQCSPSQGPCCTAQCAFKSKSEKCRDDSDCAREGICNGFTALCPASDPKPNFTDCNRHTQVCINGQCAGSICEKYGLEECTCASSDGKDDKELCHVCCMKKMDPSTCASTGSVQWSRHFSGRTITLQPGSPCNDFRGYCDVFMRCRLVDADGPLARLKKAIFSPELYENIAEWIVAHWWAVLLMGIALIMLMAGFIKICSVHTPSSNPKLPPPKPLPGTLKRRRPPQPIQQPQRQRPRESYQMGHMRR
GRIN3A LBD mod: binders of NR3A ligand-binding domain, primary screen, biophysical, differential scanning fluorimetry, uHTS; Glutamate receptor ionotropic, NMDA 3A (GRIN3A) ligand-binding domain; NR3A LBD differential scanning fluorimetry, Tm shift; 0% = protein alone, 100% = glycine-bound protein; Tm shift relative to glycine control, % at 25 µM; hit rate 2.5% among 340,000; AID 1259313, 2017;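 active means melting temperature shift of at least 10% of the positive control shift, at one fixed dose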
AHR act: AHR activators, primary screen, cell-based, luminescence, luciferase reporter, human. AHR-responsive luciferase reporter cells. Aryl hydrocarbon receptor (Homo sapiens), P35869. AID 2796, 2010. hit rate 2.5% among 320,000. activation, % at 5 µM; in the data active means activation above about 47%;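 further: 0% = vehicle wells and 100% = reference agonist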
ADAM17 inh: ADAM17 inhibitors, primary screen, biochemical, QFRET | inhibition, % at 6.95 µM | hit rate 0.83% among 370,000 | recombinant ADAM17, EDANS/DABCYL FRET peptide cleavage | Disintegrin and metalloproteinase domain-containing protein 17 (Homo sapiens), P78536;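 active means inhibition above the mean of compounds lying between control limits plus 3 SD, set per campaign, cut at about 8.5% in these data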;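 further: 0% = DMSO-only wells as the low control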
AHR act confirm: AHR activators, confirmation, cell-based, luminescence, luciferase reporter, human. shares compounds with AHR act. human cells, AHR-responsive luciferase reporter. activation, % at 9 µM. hit rate 87% among 2,300. AID 2845, 2010; in the data active means activation above about 49%;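 further: HepG2 hepatoma cells carrying a DRE-driven firefly luciferase reporter; 0% = vehicle wells and 100% = reference agonist wells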
PXR act counter: human PXR activators, counter-screen for AHR activator project, cell-based, luciferase luminescence; AID 434939, 2010; cell-based PXR reporter; hit rate 88% among 2,300; activation, % at 11.6 µM; shares compounds with AHR act; in the data active means activation above about 11%;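 further: human hepatoma DPX-2 cells expressing full-length human PXR; 0% = DMSO and 100% = reference agonist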
proKLK7 act conf: proKLK7 zymogen activators, confirmation, biochemical, fluorescence intensity, triplicate; activation, % at 7 µM; AID 686949, 2013; shares compounds with KLK7 zymogen act; hit rate 68% among 3,200; purified proKLK7, EDANS-DABCYL substrate fluorescence; scaled: vehicle 0, mature enzyme 100;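 active means activation, as change over the incubation, above the mean of all tested compounds plus 3 SD, cut at about 13% in these data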
EDANS interfere: EDANS-DABCYL substrate optical interference, artefact control for kallikrein-7 zymogen activator project, biochemical, fluorescence intensity, high throughput | hit rate 80% among 3,200 | activation, % at 7 µM | shares compounds with KLK7 zymogen act | AID 686952, 2013 | no enzyme, 4 h; solvent 0%, active enzyme control 100%;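 active means activation above the all-compound mean plus 3 SD, ignoring values outside control-based bounds, cut at about 4.8% in these data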;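 further: value is the 4 h activation minus the activation read at time zero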
ADAM10 confirm: human ADAM10 inhibitors, confirmation, biochemical, QFRET, triplicate; shares compounds with ADAM10 inh; ADAM10 QFRET peptide cleavage, EDANS fluorescence; inhibition, % at 6.95 µM; hit rate 1% among 2,100;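 active means inhibition above about 20% chosen separately for each screening run, limit read from the data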;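 further: 0% = DMSO wells and 100% = marimastat wells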
ADAM17 counter: ADAM17 inhibitors, counter-screen for ADAM10 exosite inhibitor project, biochemical, QFRET, high throughput. hit rate 0.5% among 2,100. AID 743214, 2013. ADAM17 QFRET peptide cleavage, EDANS fluorescence. inhibition, % at 6.95 µM. shares compounds with ADAM10 inh;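 active means mean triplicate inhibition above the solvent-only control wells' mean plus 3 SD, cut at about 12% in these data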;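 further: 0% = DMSO wells and 100% = marimastat wells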
ADAM10 ctr: ADAM10 inhibitors, counter-screen for ADAM17 exosite inhibitor project, biochemical, FRET, human ADAM10. shares compounds with ADAM17 inh. recombinant ADAM10, EDANS/DABCYL FRET peptide cleavage, 3 h. inhibition, % at 6.95 µM. hit rate 47% among 2,900. AID 743256, 2014;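 active means mean inhibition over the triplicate runs exceeds the activity threshold set in the earlier primary screen, cut at about 20% in these data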;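 further: 0% = DMSO wells and 100% = marimastat wells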
ADAM17 confirm: ADAM17 inhibitors, hit retest, confirmation, biochemical, QFRET peptide cleavage; shares compounds with ADAM17 inh; recombinant ADAM17, EDANS/DABCYL QFRET peptide cleavage; inhibition, % at 6.95 µM; hit rate 65% among 2,900; AID 743257, 2014;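 active means mean inhibition across replicates above the hit cutoff set in the primary screen, cut at about 8.5% in these data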;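 further: 0% = DMSO wells and 100% = marimastat wells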
Starred values were filed as active, the others as inactive; i = inactive; x = not tested or not shown.

SMILES	KLK7 zymogen act	rCAG binder	ADAM10 inh	GRIN3A LBD mod	AHR act	ADAM17 inh	AHR act confirm	PXR act counter	others
O=C(NNc1ncnc2ccccc12)c1cccc(Cl)c1	-1	0	-8	2	20	-1	x	x
Cc1cccc(OCCCCCn2ccnc2)c1C	0	-7	3	1	22	-2	x	x
COc1cc(C=C2C(=O)c3ccccc3C2=O)ccc1O	-1	5	4	0	10	0	x	x
C=CCc1c(C)nc(-c2ccccc2)nc1Nc1ccccc1O	0	7	15	2	121*	10*	88*	134*	ADAM10 ctr=29*;ADAM17 confirm=17*
Cc1ccc(C(=O)Nc2ccc(O)cc2C(=O)O)cc1	1	4	1	-17	3	0	x	x
COc1cccc(NC(=O)N2CCc3ccccc3C2)c1	0	-5	-5	1	41	-3	x	x
Oc1ccccc1-c1cc(-c2ccccc2Cl)[nH]n1	-1	10	14	9	96*	9.5*	115*	18*	ADAM10 ctr=24*;ADAM17 confirm=12*
N#C/C(=C\c1ccc(N2CCCCC2)o1)C(N)=O	0	-38	-9	2	1	1	x	x
CSc1nc2[nH]c3c(c2c2nnnn12)CCCC3	14*	12	-317	6	116*	-99	107*	44*	proKLK7 act conf=7;EDANS interfere=9.8*
Oc1[nH]c2ccccc2c1N=Nc1ccc(F)cc1	97*	7	9	0	94*	4	91*	7	proKLK7 act conf=36*;EDANS interfere=56*
CN(C)S(=O)(=O)c1ccc(-c2csc(N/N=C/c3ccco3)n2)cc1	0	24	3	-3	0	0	x	x
Cc1ccc(NC(=O)CN(C)S(=O)(=O)c2cccc3cccnc23)cc1	0	1	-3	0	2	0	x	x
Cc1ccc(C(=O)Oc2cccc(NC(=O)c3ccco3)c2)cc1S(=O)(=O)N1CCC(C)CC1	0	11	13	4	-1	7	x	x
Cc1cc(C(=O)Nn2c(-c3ccc(Br)cc3)nc3ccccc3c2=O)ccc1[N+](=O)[O-]	-1	22	14	8	83*	8.9*	48*	49*	ADAM10 ctr=24*;ADAM17 confirm=12*
CC1=NN(c2ccccc2)C(=O)/C1=C/c1cccs1	0	4	18	2	84*	10*	87*	37*	ADAM10 ctr=1;ADAM17 confirm=0
Nc1ccc2nc(-c3ccc(Cl)cc3)[nH]c2c1	66*	8	i	1	167*	i	111*	33*	proKLK7 act conf=64*;EDANS interfere=66*
Cc1n[nH]c(C)c1N=Nc1ccc(Br)cc1	1	1	21*	-8	132*	8	123*	20*	ADAM10 confirm=3;ADAM17 counter=1
COc1ccc(/C=N/NC(=O)c2ccn[nH]2)cc1COc1ccc(Cl)cc1	0	17	20*	10	87*	7	-5	11*	ADAM10 confirm=5;ADAM17 counter=3
COc1cccc(C(=O)/C=C/c2ccc(OCC#N)c(OC)c2)c1	-1	-2	6	-10	10	1	x	x
OC(c1ccc(F)c(F)c1)c1nc(-c2csc3ccccc23)cs1 (stereo not given)	0	5	10	x	x	6	x	x
O=[N+]([O-])c1ccccc1-c1nc(-c2ccc(Br)o2)no1	0	4	23*	7	112*	5	109*	47*	ADAM10 confirm=1;ADAM17 counter=1
CCNC(=O)C1(C)CCN(C(=O)c2c(F)cccc2F)C1 (stereo not given)	0	1	-4	x	x	-4	x	x
O/N=C/c1cc(Cl)ccc1OCc1ccccc1Cl	0	10	23*	-20	106*	5	103*	15*	ADAM10 confirm=9;ADAM17 counter=2
Cc1cc(NCCCn2ccnc2)n2c(nc3ccccc32)c1C#N	17*	-3	i	-2	104*	-192	79*	16*	proKLK7 act conf=54*;EDANS interfere=72*
Cc1oc2cc(OC(=O)c3ccco3)ccc2c(=O)c1-c1nc2ccccc2n1C	16*	0	-101	-7	106*	-39	2	20*	proKLK7 act conf=115*;EDANS interfere=104*
CN(C(=O)c1cccc(C#N)c1)c1nnc(-c2cnccn2)s1	3	0	-8	0	-1	-3	x	x
O=C1/C(=C/C=C/c2ccccc2)Oc2c1ccc(O)c2CN1CCN(CCO)CC1	-1	-21	-63	-2	2	-28	x	x
c1ccc2nc3c(nc2c1)OCC1CCCCN31 (stereo not given)	16*	-6	i	0	102*	i	104*	46*	proKLK7 act conf=18*;EDANS interfere=28*
